Test results reported in publication PMC5540273 (PLoS ONE, 2017).

System: T1, YSK1
T1 construct: gene STK25
Conditions: concentration: 1 μM,replicates: in singlicate; n = 1
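Note: KINOMEscan kinase panel screen.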

| SMILES | %Inh [%] |
| --- | --- |
| Cc1n[nH]c2cc(Nc3ccnc(Nc4cccc(CN5CCOCC5)c4)n3)ccc12 [GW682569] | 10 |
| Cn1ccc2ncnc(Oc3ccc(NC(=O)Nc4ccnc(C(F)(F)F)c4)c(Cl)c3)c21 | 0 |
| COC(=O)c1cccc(NC(=O)NC2CCN(c3ccnc(NCc4ccc(F)cc4)n3)CC2)c1 [GSK1379860] | 0 |
| CCn1c(-c2nonc2N)nc2cncc(Br)c21 [SB-738004] | 0 |
| C[C@@H]1CCN(C(=O)N2CCCC2)C[C@@H]1N(C)c1ncnc2[nH]ccc12 | 0 |
| O=C(NOCC1CC1)c1cc(Br)c(F)c(F)c1Nc1ccc(I)cc1Cl | 0 |
| C[C@@H](Oc1cc(-n2cnc3cc(-c4cnn(C)c4)ccc32)sc1C(N)=O)c1ccccc1Cl [GSK580432] | 31 |
| CN(c1ccc2c(c1)nc(NCc1ccc(F)cc1)n2C)c1ccnc(Nc2ccc(CS(C)(=O)=O)cc2)n1.Cl [GW813244] | 4 |
| NC(=O)Nc1sc(-c2ccc(F)cc2)cc1C(N)=O [GW789449] | 0 |
| O=C(Nc1n[nH]c2cc(-c3ccco3)ccc12)C1CC1 [SB-737447] | 0 |
| CCn1c(-c2nonc2N)nc2cncc(CNC3CCNCC3)c21.Cl [SB-747651] | 0 |
| C[C@@H]1CNc2c(sc3ccc4nc(-c5ccc(O)cc5)ccc4c23)C(=O)N1 | 0 |
| O=C(Nc1ccc(Oc2ccc3nc(NC(=O)C4CC4)cn3n2)c(F)c1)c1cccn(-c2ccccc2)c1=O | 0 |
| CS(=O)(=O)c1cccc(CNc2nc(Nc3ccc4c(c3)[C@@H]3C[C@@H]4CNC3=O)ncc2C(F)(F)F)c1 | 0 |
| COc1cccc(OC)c1C(=O)Nc1cccc(-c2nn3ccccc3c2-c2ccnc(Nc3cccc(F)c3)n2)c1 [GSK361065] | 1 |
| OCCn1cc(-c2cnc3nnn(Cc4ccc5ncccc5c4)c3n2)cn1 | 0 |
| CC(=O)Nc1ccc(-c2cc3ncnc(SCC(=O)O)c3s2)cc1 | 11 |
| CCN1CCN(CCCC(=O)Nc2n[nH]c3nc(-c4ccc(O)cc4)c(Br)cc23)CC1 [SB-731579] | 0 |
| O=C(Nc1cccc(Oc2ccc3nccn3n2)c1)Nc1cccc(C(F)(F)F)c1 | 0 |

| SMILES | %Inh [%] |
| --- | --- |
| Nc1nccc(-c2ccc3c(N)n[nH]c3c2)n1 [GSK1034945] | 17 |
| COc1cc2c(Nc3ccc(NC(=O)c4ccccc4)cc3)ncnc2cc1OCCCN1CCOCC1 [GSK301329] | 6 |
| COC(=O)c1cccc(NC(=O)NC2CCN(c3ccnc(Nc4cc(OC)c(OC)c(OC)c4)n3)C2)c1 (stereo not shown) [GSK1379767] | 16 |
| COC(=O)Nc1nc2cc(Oc3ccc(NC(=O)Nc4cc(C(F)(F)F)ccc4Cl)cc3)ccc2[nH]1.Cl [GW697465] | 4 |
| COc1cc2ncn(-c3cc(OCC4CCCCC4)c(C(N)=O)s3)c2cc1OC [GSK204559] | 24 |
| CCCC(=O)Nc1n[nH]c2ncccc12 [SB-601436] | 0 |
| Cl.c1ccc(Oc2ccc(Nc3ccnc4cc(-c5ccc(CN6CCNCC6)o5)ccc34)cc2)nc1 [GW567142] | 22 |
| C[C@@H]1CNc2c(sc3ccc4nc(-c5ccncc5)ccc4c23)C(=O)N1 | 0 |
| CCOC(=O)N1CCC(n2cnc(-c3ccc(F)cc3)c2-c2ccnc(N)n2)CC1 [SB-219952] | 0 |
| CC(=O)Nc1nc2cnc(Nc3cc(NC(=O)c4cccc(CC(C)(C)C#N)c4)ccc3C)nc2s1 | 0 |
| Cn1ccc2ncnc(Oc3ccc(NC(=O)Nc4cnn(C(C)(C)C)c4)c(Cl)c3)c21 | 8 |
| Cc1ccc(CC(=O)N2CCc3cc(-c4cn(C)c5ncnc(N)c45)ccc32)cc1 [GSK2634758] | 26 |
| N#Cc1cccc(C(=O)NC2CCN(c3ccnc(Nc4ccc(F)cc4)n3)C2)c1 (stereo not shown) [GSK1379708] | 0 |
| Cl.Nc1n[nH]c2cc(-c3ccccn3)ccc12 [GSK2189892] | 8 |
| Cc1nnc(-c2ccc3occ(-c4ccc(S(C)=O)cc4)c3n2)o1 (stereo not shown) | 7 |
| NC(=O)c1ccc(-c2cc3ncnc(SCC(=O)O)c3s2)cc1 | 0 |
| Cc1cccc2c(-c3ccncc3)c(-c3ccc(F)cc3)nn12.Cl [GW461487] | 11 |
| CC(=O)c1c(-c2ccncc2)[nH]c(-c2ccncc2)c1C [GW493036] | 0 |
